The record followed here is PubChem BioAssay (NCI).

The structures appear in SMILES notation. Compounds without any hit were thinned out: in the full panel of roughly 83,000, 20% have a hit.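 96-well plates, one dose, 48 hours. Percent growth reported; active if below 10.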 Calls of active or inactive are those of the source.

For one test, the system named is NCI-H23 lung. The test is described as follows: NCI-60 one-dose screen, 48 h (100 = growth as untreated, 0 = no growth, -100 = all killed). To be noted: 10 µM.
On to `COc1ccc(-c2nc(-c3nc4cc(Cl)c(Cl)cc4[nH]3)c3ccccn23)cc1`, for which the growth was 67.5% (inactive).
Same read-out and setting: to `O=C1/C(=C\c2ccc(Cl)cc2)CN(C(=O)c2ccccc2)C/C1=C\c1ccc(Cl)cc1` belongs 58.2% (inactive); to `Clc1cc2c(c(CSc3nc4ccccc4n4cccc34)c1)OCOC2`, 77.9% (inactive); to `COc1cc(Cl)cc(-c2nn(-c3cccc(NC(=O)Nc4cc(C(F)(F)F)cc(C(F)(F)F)c4)c3)cc2-c2ccncc2)c1`, -6.14% (active).
Turning to `COc1ccc(OC)c(/C=C/c2nc(SCc3ccccc3)n(-c3ccc(Cl)cc3)n2)c1`, the growth was 54.3% (inactive).
On the same count and under the same terms, in the case of `CC(=O)/C(=C/c1ccccc1)C(=O)CC(C)C` it was 100% (inactive).
With `CC(=O)CSC(C)=O`, the growth was 108% (inactive).
On the same count and under the same terms, to `CNc1ccc(CSc2ccc(C)cc2)cc1` belongs 91.2% (inactive).
Still for that read-out and setting: to `c1ccc(C(NC2CC3CCC2C3)c2ccccc2)cc1` (centres undefined) belongs 105% (inactive); to `COc1cc(-c2nn3c(/C=C4/C(=O)Nc5ccccc54)c(-c4ccc(C)cc4)nc3s2)cc(OC)c1OC`, 51.2% (inactive).
Same read-out and setting: to `COc1cc(NC(=O)CSc2nc3ccccc3c(=O)n2CCc2ccccc2)cc(OC)c1OC` belongs 26.6% (inactive); to `CN(C)C(=S)N/N=C\C=N/NC(=S)N(C)C`, 62.6% (inactive); to `COc1cc2cc3c(nc2cc1OC)CCN3Cc1ccc(NC(=O)Nc2ccc(F)cc2F)cc1`, 71.5% (inactive).
On to `O=C(N/N=C\c1cc(Cl)ccc1[N+](=O)[O-])c1ccco1`, for which the growth is 98.2% (inactive).
With `COc1ccc(Cl)cc1-n1nnc(-c2nc3ccccc3[nH]2)c1N`, the growth is 92.8% (inactive).
Same read-out and setting: to `COc1ccc(/C=C2/CN(C(=O)c3ccc(C)cc3)C/C(=C\c3ccc(OC)cc3)C2=O)cc1` belongs 87.6% (inactive); to `COc1ccc(Nc2ncnc3c2c(SC)nn3-c2ccccc2)cc1`, 89.8% (inactive).
Consider `COc1ccc(-c2cc(/C=C3\C(=O)Nc4ccc(OC)cc43)[nH]n2)cc1`, for which the growth is 67.1% (inactive).
Same read-out and setting: in the case of `CC(=O)N1N=C(c2ccc(Cl)cc2)CC1c1sc(Cl)nc1Cl` (centres undefined) it was 87.4% (inactive); in that of `CN(C)c1ccc(-c2cc(-c3cccc(NS(C)(=O)=O)c3)nc(N)c2C#N)cc1`, 21.5% (inactive); in that of `NC(=S)N=Nc1c(O)c2ccccc2c2ccccc12`, 6.64% (active).
On the same count and under the same terms, to `O=[N+]([O-])c1ccc(Oc2cc(Cl)c(Cl)cc2Cl)c(C(F)(F)F)c1` belongs 111% (inactive); to `O=C(CC(C(=O)c1ccccc1)N1CCOCC1)c1ccccc1` (centres undefined), 97.4% (inactive).
As to `COc1ccc(-c2nn(-c3cccc(NC(=O)Nc4cc(C(F)(F)F)cc(C(F)(F)F)c4)c3)cc2-c2ccncc2)cc1Cl`, the growth was 5.1% (active).
On to `COc1cc(/C=C/C(=O)c2ccc(Cl)cc2)ccc1OS(=O)(=O)c1ccc(C)cc1`, for which the growth is 99.3% (inactive).

For the next test, the system named is NCI-H226 lung. Described as above. To be noted: 10 µM.
Regarding `N=c1nc(N)ncn1-c1ccccc1`, the growth is 89.9% (inactive).
The same measure, in the same setting: in the case of `COc1ccc(-c2nnc(-c3c(-c4ccccc4)nc4ncccn34)o2)cc1OC` it was 93.2% (inactive).
Same read-out and setting: to `Nc1ncn([C@@H]2O[C@H](CO)[C@@H](O)[C@H]2O)c(=O)n1` belongs 45.9% (inactive); to `CCOC(=O)CCC(NC(=O)c1ccc(N)cc1)C(=O)OCC` (centres undefined), 103% (inactive); to `CC(=O)N(C)c1ccc(Nc2ccc(Nc3ccc(N(C)C(C)=O)cc3)c3c2C(=O)c2ccccc2C3=O)cc1`, 84.2% (inactive).
As for `COc1ccc(-c2nc3sccn3c2-c2nc3c([nH]2)C(=O)c2ccccc2C3=O)cc1`, the growth is 95.1% (inactive).
Regarding `COc1ccc2c(c1)C(=O)c1c-2c(OCCN(C)C)nc2cc(OC)c(OC)cc12`, the growth is 58% (inactive).
Same read-out and setting: in the case of `COc1cc(/C=C\c2cc(OC)c(OC)c(OC)c2)cc(NS(=O)(=O)c2ccc(Cl)cc2)c1OC` it was 33.9% (inactive); in that of `C=C(C(=O)c1ccccc1)C(NC(C)(C)C)c1ccccc1` (centres undefined), 67.9% (inactive).
Same read-out and setting: to `O=C1/C(=C/c2ccc(Cl)cc2)SC(=Nc2ccc(Cl)cc2)N1Cc1nc2ccccc2[nH]1` belongs 81.5% (inactive); to `CC12O[C@H](C[C@@H](OC(=O)c3ccccc3)[C@H]1O)n1c3ccccc3c3c4c(c5c6ccccc6n2c5c31)C(=O)NC4=O`, 32.3% (inactive).
Same read-out and setting: to `COc1ccc(Oc2nc(NC3CCCC3)nc(Sc3ccc(OC)cc3)n2)cc1` belongs 67.4% (inactive).
On to `COc1cc(-c2cc(/C=C/C(=O)c3ccc4c(c3)OCO4)[nH]n2)cc(OC)c1OC`, for which the growth was 84.6% (inactive).
Still for that read-out and setting: to `CCN(CC)CCOc1nc2cc(OC)c(OC)cc2c2c1-c1ccc(OC)cc1C2=O` belongs 74.3% (inactive); to `COc1ccc(-c2nc(-c3nc4cc(Cl)c(Cl)cc4[nH]3)c3ccccn23)cc1`, 44.5% (inactive).
Same read-out and setting: in the case of `O=C1/C(=C\c2ccc(Cl)cc2)CN(C(=O)c2ccccc2)C/C1=C\c1ccc(Cl)cc1` it was 10% (inactive); in that of `Clc1cc2c(c(CSc3nc4ccccc4n4cccc34)c1)OCOC2`, 134% (inactive).
For `COc1cc(Cl)cc(-c2nn(-c3cccc(NC(=O)Nc4cc(C(F)(F)F)cc(C(F)(F)F)c4)c3)cc2-c2ccncc2)c1`, the growth was -5.97% (active).
The same measure, in the same setting: to `COc1ccc(OC)c(/C=C/c2nc(SCc3ccccc3)n(-c3ccc(Cl)cc3)n2)c1` belongs 72.7% (inactive).
Same read-out and setting: in the case of `CC(=O)/C(=C/c1ccccc1)C(=O)CC(C)C` it was 106% (inactive).
Still for that read-out and setting: to `CC(=O)CSC(C)=O` belongs 99% (inactive); to `CNc1ccc(CSc2ccc(C)cc2)cc1`, 32.8% (inactive).
For `c1ccc(C(NC2CC3CCC2C3)c2ccccc2)cc1` (centres undefined), the growth was 85.8% (inactive).
Consider `COc1cc(-c2nn3c(/C=C4/C(=O)Nc5ccccc54)c(-c4ccc(C)cc4)nc3s2)cc(OC)c1OC`, for which the growth was 96.4% (inactive).
Take `COc1cc(NC(=O)CSc2nc3ccccc3c(=O)n2CCc2ccccc2)cc(OC)c1OC`: the growth is -0.963% (active).
Still for that read-out and setting: to `CN(C)C(=S)N/N=C\C=N/NC(=S)N(C)C` belongs 76.9% (inactive).
Same read-out and setting: to `COc1cc2cc3c(nc2cc1OC)CCN3Cc1ccc(NC(=O)Nc2ccc(F)cc2F)cc1` belongs 79.4% (inactive).
Still for that read-out and setting: in the case of `O=C(N/N=C\c1cc(Cl)ccc1[N+](=O)[O-])c1ccco1` it was 105% (inactive).
Turning to `COc1ccc(Cl)cc1-n1nnc(-c2nc3ccccc3[nH]2)c1N`, the growth was 60% (inactive).
In the case of `COc1ccc(/C=C2/CN(C(=O)c3ccc(C)cc3)C/C(=C\c3ccc(OC)cc3)C2=O)cc1`, the growth was 82.1% (inactive).
Still for that read-out and setting: to `COc1ccc(Nc2ncnc3c2c(SC)nn3-c2ccccc2)cc1` belongs 85.5% (inactive); to `COc1ccc(-c2cc(/C=C3\C(=O)Nc4ccc(OC)cc43)[nH]n2)cc1`, 69.8% (inactive).
In the case of `CC(=O)N1N=C(c2ccc(Cl)cc2)CC1c1sc(Cl)nc1Cl` (centres undefined), the growth was 43.1% (inactive).
On the same count and under the same terms, in the case of `CN(C)c1ccc(-c2cc(-c3cccc(NS(C)(=O)=O)c3)nc(N)c2C#N)cc1` it was 39.6% (inactive); in that of `NC(=S)N=Nc1c(O)c2ccccc2c2ccccc12`, 94.2% (inactive).
Still for that read-out and setting: to `O=[N+]([O-])c1ccc(Oc2cc(Cl)c(Cl)cc2Cl)c(C(F)(F)F)c1` belongs 94.6% (inactive).
Consider `O=C(CC(C(=O)c1ccccc1)N1CCOCC1)c1ccccc1` (centres undefined), for which the growth is 90.3% (inactive).
As for `COc1ccc(-c2nn(-c3cccc(NC(=O)Nc4cc(C(F)(F)F)cc(C(F)(F)F)c4)c3)cc2-c2ccncc2)cc1Cl`, the growth was 24.2% (inactive).
Same read-out and setting: to `COc1cc(/C=C/C(=O)c2ccc(Cl)cc2)ccc1OS(=O)(=O)c1ccc(C)cc1` belongs 98.5% (inactive).
